biological target: pT7_6His-AlfaTag-HOXD13 (human, UniProt P35453 263-343); test: PADIT-seq; conditions: dsDNA, one strand shown
Sequence (P35453 263-343): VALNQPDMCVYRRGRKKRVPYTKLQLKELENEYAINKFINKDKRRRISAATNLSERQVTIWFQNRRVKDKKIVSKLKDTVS

Sequence	binding signal [log2FC]
CTCGAGGATATCAAGATCTGGCCTCGGCCTTTTATAAGGAACCTCTAGCTAGCCGACTCACTATAGGGATAATCGCCCTGAGCAAAGACC	3.23 ± 0.0726
CTCGAGGATATCAAGATCTGGCCTCGGCTTCATAAAAGGAACCTCTAGCTAGCCGACTCACTATAGGGATAATCGCCCTGAGCAAAGACC	2.49 ± 0.0838
CTCGAGGATATCAAGATCTGGCCTCGGCCTTTTAATGGGAACCTCTAGCTAGCCGACTCACTATAGGGATAATCGCCCTGAGCAAAGACC	2.57 ± 0.0798
CTCGAGGATATCAAGATCTGGCCTCGGCCTTTTACCAGGAACCTCTAGCTAGCCGACTCACTATAGGGATAATCGCCCTGAGCAAAGACC	0.296 ± 0.0912
CTCGAGGATATCAAGATCTGGCCTCGGCGTGATAAAAGGAACCTCTAGCTAGCCGACTCACTATAGGGATAATCGCCCTGAGCAAAGACC	1.99 ± 0.0801
CTCGAGGATATCAAGATCTGGCCTCGGCTGTATAAAAGGAACCTCTAGCTAGCCGACTCACTATAGGGATAATCGCCCTGAGCAAAGACC	2.01 ± 0.0809
CTCGAGGATATCAAGATCTGGCCTCGGCATCATAAAAGGAACCTCTAGCTAGCCGACTCACTATAGGGATAATCGCCCTGAGCAAAGACC	2.56 ± 0.0828
CTCGAGGATATCAAGATCTGGCCTCGGCCTTTTAGGCGGAACCTCTAGCTAGCCGACTCACTATAGGGATAATCGCCCTGAGCAAAGACC	-0.31 ± 0.108
CTCGAGGATATCAAGATCTGGCCTCGGCCGCCCAATTGGAACCTCTAGCTAGCCGACTCACTATAGGGATAATCGCCCTGAGCAAAGACC	-0.555 ± 0.114
CTCGAGGATATCAAGATCTGGCCTCGGCTTGCTAAAAGGAACCTCTAGCTAGCCGACTCACTATAGGGATAATCGCCCTGAGCAAAGACC	-0.271 ± 0.11
CTCGAGGATATCAAGATCTGGCCTCGGCCTTTTAGATGGAACCTCTAGCTAGCCGACTCACTATAGGGATAATCGCCCTGAGCAAAGACC	0.264 ± 0.0998
CTCGAGGATATCAAGATCTGGCCTCGGCCGCACGCGCGGAACCTCTAGCTAGCCGACTCACTATAGGGATAATCGCCCTGAGCAAAGACC	-0.992 ± 0.148
CTCGAGGATATCAAGATCTGGCCTCGGCCTTGTAAAAGGAACCTCTAGCTAGCCGACTCACTATAGGGATAATCGCCCTGAGCAAAGACC	2.9 ± 0.088
CTCGAGGATATCAAGATCTGGCCTCGGCTGTCTAAAAGGAACCTCTAGCTAGCCGACTCACTATAGGGATAATCGCCCTGAGCAAAGACC	-0.572 ± 0.102
CTCGAGGATATCAAGATCTGGCCTCGGCCCACTAAAAGGAACCTCTAGCTAGCCGACTCACTATAGGGATAATCGCCCTGAGCAAAGACC	1.42 ± 0.114
CTCGAGGATATCAAGATCTGGCCTCGGCCTCTTAAAAGGAACCTCTAGCTAGCCGACTCACTATAGGGATAATCGCCCTGAGCAAAGACC	2.2 ± 0.0925
CTCGAGGATATCAAGATCTGGCCTCGGCATTTTAAAAGGAACCTCTAGCTAGCCGACTCACTATAGGGATAATCGCCCTGAGCAAAGACC	2.49 ± 0.0611
CTCGAGGATATCAAGATCTGGCCTCGGCATGCTAAAAGGAACCTCTAGCTAGCCGACTCACTATAGGGATAATCGCCCTGAGCAAAGACC	0.0523 ± 0.0889
CTCGAGGATATCAAGATCTGGCCTCGGCTCTTTAAAAGGAACCTCTAGCTAGCCGACTCACTATAGGGATAATCGCCCTGAGCAAAGACC	2.42 ± 0.0868

Sequence	binding signal [log2FC]
CTCGAGGATATCAAGATCTGGCCTCGGCCGCCCAAGCGGAACCTCTAGCTAGCCGACTCACTATAGGGATAATCGCCCTGAGCAAAGACC	-0.698 ± 0.123
CTCGAGGATATCAAGATCTGGCCTCGGCGTTTTAGCTGGAACCTCTAGCTAGCCGACTCACTATAGGGATAATCGCCCTGAGCAAAGACC	-0.719 ± 0.136
CTCGAGGATATCAAGATCTGGCCTCGGCCTTTTAACTGGAACCTCTAGCTAGCCGACTCACTATAGGGATAATCGCCCTGAGCAAAGACC	1.7 ± 0.0719
CTCGAGGATATCAAGATCTGGCCTCGGCGTTTTAAACGGAACCTCTAGCTAGCCGACTCACTATAGGGATAATCGCCCTGAGCAAAGACC	0.884 ± 0.0954
CTCGAGGATATCAAGATCTGGCCTCGGCCGCACCCGCGGAACCTCTAGCTAGCCGACTCACTATAGGGATAATCGCCCTGAGCAAAGACC	-1.02 ± 0.126
CTCGAGGATATCAAGATCTGGCCTCGGCATTTTATGAGGAACCTCTAGCTAGCCGACTCACTATAGGGATAATCGCCCTGAGCAAAGACC	3.3 ± 0.0767
CTCGAGGATATCAAGATCTGGCCTCGGCCAATGGGCGGGAACCTCTAGCTAGCCGACTCACTATAGGGATAATCGCCCTGAGCAAAGACC	-0.903 ± 0.11
CTCGAGGATATCAAGATCTGGCCTCGGCGCGTGGAGCGGAACCTCTAGCTAGCCGACTCACTATAGGGATAATCGCCCTGAGCAAAGACC	-0.893 ± 0.118
CTCGAGGATATCAAGATCTGGCCTCGGCTGTTTAAAAGGAACCTCTAGCTAGCCGACTCACTATAGGGATAATCGCCCTGAGCAAAGACC	1.97 ± 0.0666
CTCGAGGATATCAAGATCTGGCCTCGGCAGAGTAAAAGGAACCTCTAGCTAGCCGACTCACTATAGGGATAATCGCCCTGAGCAAAGACC	0.253 ± 0.1
CTCGAGGATATCAAGATCTGGCCTCGGCATTTTAATTGGAACCTCTAGCTAGCCGACTCACTATAGGGATAATCGCCCTGAGCAAAGACC	2.74 ± 0.0827
CTCGAGGATATCAAGATCTGGCCTCGGCCTTTTATACGGAACCTCTAGCTAGCCGACTCACTATAGGGATAATCGCCCTGAGCAAAGACC	2.32 ± 0.0734
CTCGAGGATATCAAGATCTGGCCTCGGCTAATTAAAAGGAACCTCTAGCTAGCCGACTCACTATAGGGATAATCGCCCTGAGCAAAGACC	2.92 ± 0.0818
CTCGAGGATATCAAGATCTGGCCTCGGCTTTTTAATGGGAACCTCTAGCTAGCCGACTCACTATAGGGATAATCGCCCTGAGCAAAGACC	2.57 ± 0.0871
CTCGAGGATATCAAGATCTGGCCTCGGCTCATTAAAAGGAACCTCTAGCTAGCCGACTCACTATAGGGATAATCGCCCTGAGCAAAGACC	2.97 ± 0.0761
CTCGAGGATATCAAGATCTGGCCTCGGCATTTTATAGGGAACCTCTAGCTAGCCGACTCACTATAGGGATAATCGCCCTGAGCAAAGACC	3.25 ± 0.0782
CTCGAGGATATCAAGATCTGGCCTCGGCCGTTTAAAAGGAACCTCTAGCTAGCCGACTCACTATAGGGATAATCGCCCTGAGCAAAGACC	1.9 ± 0.069
CTCGAGGATATCAAGATCTGGCCTCGGCTCAGTAAAAGGAACCTCTAGCTAGCCGACTCACTATAGGGATAATCGCCCTGAGCAAAGACC	1.56 ± 0.0915
CTCGAGGATATCAAGATCTGGCCTCGGCGAGATAAAAGGAACCTCTAGCTAGCCGACTCACTATAGGGATAATCGCCCTGAGCAAAGACC	0.43 ± 0.0919

Reference: paper doi:10.1101/2024.03.05.583629
